3 compounds from PubChem BioAssay (Tox21) can be followed below.

“And” between values parts separate entries of the source, which are not always exact repeats. Equal values may be shown once. Records with an inconclusive call do not appear. Unmarked numbers belong to inactive results. The source made the active and inactive calls. The call rests on the fitted dose curve.

The assay in a line: Nuclear factor erythroid 2-related factor 2/antioxidant responsive element (Nrf2/ARE) small molecule agonists: luciferase reporter gene qHTS assay in human keratinocytes (AID 1919969). Further: nearly all actives have a fitted effect of over 35% in size. On the technique in general: In a reporter assay the amount or activity of a reporter protein is the signal.
On the % scale 0 is the no-effect control and ±100 the full control effect; potency means the concentration at half of the fitted maximal effect.

Regarding `Cc1nc(N)nc(N)n1`, the Potency entry was “inactive”.
For the compound `CC(C)(C)c1cc(O)ccc1O`, the Potency is 24.3 µM (active) and 30.6 µM (active).
Take `Clc1cc2c(cc1Cl)Oc1cc(Cl)c(Cl)cc1O2`: the activity, positive = activation was 4.08% [at 0.349 µM].
